Drawing on PubChem BioAssay (EPA / NIEHS), this text covers outcome and AC50 for eight molecules.

By AC50 is commonly meant the concentration giving half of the maximal activity seen.

Structures are written as SMILES. “And” between values parts separate entries of the source, which are not always exact repeats. Identical values can stand only once. The source made the active and inactive calls. The calls were made as follows, unless noted: active = hit-call score of the fitted dose curve at least 0.9, where 1 is the maximum; inactive = score below 0.9.

Read-out in assay [1]: CD40, CD40 (gene 958)
The experiment in a line: BSK_IMphg_CD40: BioMAP Diversity Plus: IMphg Assay for CD40 Biomarker Activity (AID 2284288). The conditions noted are these: primary human endothelial cells with macrophages. The essentials:
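ELISA read-out of cell-surface CD40 at 24 h in human venular endothelial cell/macrophage co-cultures. Activity fitted in the positive direction against DMSO; parallel SRB staining (560 nm) gauges overt cytotoxicity.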

Read-out in assay [2]: TIMP metallopeptidase inhibitor 2 (TIMP2), TIMP2 (gene 7077)
The experiment in a line: BSK_hDFCGF_TIMP2: BioMAP Diversity Plus: hDFCGF Assay for TIMP metallopeptidase inhibitor 2 (TIMP2) Biomarker Activity (AID 2284289). The conditions noted are these: primary human foreskin fibroblasts. The essentials:
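Primary human foreskin fibroblasts in the hDFCGF system, dosed for 24 h; TIMP-2 level measured by ELISA, fitted in the positive direction against DMSO; cytotoxicity checked in parallel by sulforhodamine B total protein staining.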

Read-out in assay [3]: Interleukin-1 alpha (IL1a), IL1A (gene 3552)
The experiment in a line: BSK_IMphg_IL1a: BioMAP Diversity Plus: IMphg Assay for Interleukin-1 alpha (IL1a) Biomarker Activity (AID 2284290). The conditions noted are these: primary human endothelial cells with macrophages. The essentials: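 IL-1α is quantified by ELISA at 24 h in the endothelial/macrophage IMphg co-culture, with gain of signal fitted relative to DMSO. Parallel SRB total-protein staining flags overt toxicity.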

Read-out in assay [4]: E-selectin (Homo sapiens) (UniProt P16581)
The experiment in a line: BSK_IMphg_ESelectin: BioMAP Diversity Plus: IMphg Assay for Eselectin Biomarker Activity (AID 2284291). The conditions noted are these: primary human endothelial cells with macrophages. The procedure, abridged: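 Analysed against DMSO baseline in the positive fitting direction, this endpoint is an ELISA read of E-selectin. It comes from human venular endothelial cells co-cultured with macrophages, sampled 24 h post-dose.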

The nature of assay [5]: BSK_IMphg_SRB: Viability Assessment in the BioMAP Diversity Plus: IMphg Assay (AID 2284292).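 Also: measured one day after compound addition.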 The conditions noted are these: primary human endothelial cells with macrophages. The procedure, abridged:
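SRB viability endpoint: cultures of human endothelial cells plus macrophages fixed with 10% TCA, stained with 0.1% SRB, read at 560 nm 24 h post-dosing. Only gain-of-signal fitted, relative to DMSO.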

Read-out in assay [6]: Macrophage colony-stimulating factor (MCSF), CSF1 (gene 1435)
The experiment in a line: BSK_IMphg_MCSF: BioMAP Diversity Plus: IMphg Assay for Macrophage colony-stimulating factor (MCSF) Biomarker Activity (AID 2284293). The conditions noted are these: primary human endothelial cells with macrophages. The essentials:
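M-CSF was measured by ELISA in human venular endothelial cell/macrophage co-cultures dosed for 24 hours. Sulforhodamine B staining of parallel cultures assessed cytotoxicity; data fitted against DMSO baseline.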

Read-out in assay [7]: Interleukin-10 (IL10), IL10 (gene 3586)
The experiment in a line: BSK_IMphg_IL10: BioMAP Diversity Plus: IMphg Assay for Interleukin-10 (IL10) Biomarker Activity (AID 2284294). The conditions noted are these: primary human endothelial cells with macrophages. The procedure, abridged: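 IL-10 read by ELISA after 24 h chemical exposure of primary human venular endothelial cell/macrophage cocultures, with DMSO as baseline. Parallel SRB staining (560 nm) gauged overt cytotoxicity.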

The nature of assay [8]: BSK_IMphg_SRB.Mphg: Macrophage Viability Assessment in the BioMAP Diversity Plus: IMphg Assay (AID 2284295). The conditions noted are these: primary human endothelial cells with macrophages. The procedure, abridged:
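Cytotoxicity read-out: parallel cultures fixed with 10% TCA, stained with 0.1% sulforhodamine B, read at 560 nm. System combines venular endothelium and macrophages; sampled 24 h post-dosing, fitted positively relative to DMSO control.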

Read-out in assay [9]: Thrombomodulin, THBD (gene 7056)
The experiment in a line: BSK_LPS_Thrombomodulin: BioMAP Diversity Plus: LPS Assay for Thrombomodulin Biomarker Activity (AID 2284296). The conditions noted are these: primary human HUVEC with PBMC. The essentials: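 Thrombomodulin on the surface of LPS-activated endothelial/PBMC co-cultures was quantified by ELISA at 24 hours post-dosing, with DMSO as baseline. Parallel SRB total-protein staining flagged overt cytotoxicity.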

Read-out in assay [10]: CD69, CD69 (gene 969)
The experiment in a line: BSK_LPS_CD69: BioMAP Diversity Plus: LPS Assay for CD69 Biomarker Activity (AID 2284303). The conditions noted are these: primary human HUVEC with PBMC. The essentials: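 CD69 surface levels were read by ELISA after 24 h chemical treatment of an LPS-stimulated HUVEC plus PBMC co-culture; positive-direction fit against DMSO vehicle.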

Assay [11] in a line: Tanguay_ZF_120hpf_MO24: Oregon State University Tanguay Lab 24 Hour Post-fertilization zebrafish Assay for Mortality (AID 2284389). The essentials:
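Embryo death at 24 hpf was recorded as present or absent in Tropical 5D zebrafish, dechorionated at 4 hpf and dosed statically from 6 hpf (28C, 0.64% DMSO); 5 uM trimethyltin chloride served as positive control.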

Assay [12] relates to TTR (gene 7276). The experiment in a line: CCTE_GLTED_hTTR_0.5uM: CCTE's human Transthyretin (hTTR) Inhibition Assay, with 0.5uM TTR, Great Lakes Toxicology and Ecology Division (GLTED) Lab (AID 2284320). The procedure, abridged:
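Probe (ANSA) displacement from 0.5 uM human transthyretin was followed by fluorescence (ex 380, em 475) after a 2 h incubation with chemical. Activity was scored as signal loss and fitted positively relative to DMSO.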

Assay [13] in a line: CCTE_Deisenroth_5AR_NBTE_donor: CCTE's 5alpha-reductase NanoBRET Target Engagement Assay […], Deisenroth Lab (AID 2284319). The conditions noted are these: actives raise or lower the signal. The essentials: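 HEK293T cells were reverse transfected with an SRD5A2-NanoLuc vector for 20 h, exposed to test chemical (8 points, 10 nM - 29.9 uM) for 3 h, then testosterone tracer for 2 h more. Donor luminescence (460 nm) was read; bidirectional fit versus DMSO.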
A general note: In BRET a luciferase serves as donor, and the signal depends on an acceptor being close.

Assay [14] in a line: CCTE_Deisenroth_5AR_NBTE_acceptor: CCTE's 5alpha-reductase NanoBRET Target Engagement Assay - Autofluorescence Screen, Deisenroth Lab (AID 2284321).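 Also: compound fluorescence in the acceptor channel under 460 nm excitation flags autofluorescence artifacts.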 The conditions noted are these: actives raise or lower the signal. The procedure, abridged: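 Using three independent plate-reader runs, nominal 100 uM chemicals were checked for intrinsic fluorescence (ex 460 nm). DMSO defined the baseline for bidirectional fitting.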

In assay [15] the test system is SRD5A2 (gene 6716). The experiment in a line: CCTE_Deisenroth_5AR_NBTE_ratio: CCTE's 5alpha-reductase NanoBRET Target Engagement Assay - Ratio, Deisenroth Lab (AID 2284322). The conditions noted are these: actives raise or lower the signal. The essentials: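 SRD5A2-NanoLuc HEK293T; cmpd 10 nM-29.9 uM, 3 h preinc + testosterone tracer 2 h; NanoBRET ratio 650/460; bidirectional fit vs DMSO.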

Assay [16] relates to SERPINA7 (gene 6906). The experiment in a line: CCTE_GLTED_hTBG: CCTE's human Thyroxine-binding Globulin (TBG) Inhibition Assay, Great Lakes Toxicology and Ecology Division (GLTED) Lab (AID 2284343; active = hit-call score of the fitted dose curve at least 0.9, where 1 is the maximum;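 also: active chemicals lower fluorescence versus DMSO baseline by displacing probe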). The essentials: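 Steps: combine TBG with chemical; incubate 2 hours so that disruptors release ANSA; record fluorescence (380 ex, 475 em). Loss of signal was fitted against DMSO controls.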

Assay [17] relates to IYD (gene 389434). The experiment in a line: CCTE_GLTED_hIYD: CCTE's human Iodotyrosine Deiodinase (xIYD) Inhibition Assay, Great Lakes Toxicology and Ecology Division (GLTED) Lab (AID 2284317; active = hit-call score of the fitted dose curve at least 0.9, where 1 is the maximum;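 also: cell-free human IYD enzyme made in baculovirus insect cells; iodide freed from monoiodotyrosine measured by cerium arsenite color change at 420 nm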). The essentials:
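Iodide liberated from monoiodotyrosine by baculovirus-expressed human IYD over 3 h was determined colorimetrically (Sandell-Kolthoff, 420 nm) after Dowex separation; inhibition is loss of signal versus DMSO.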

E-selectin (Homo sapiens), sequence (P16581 whole entry, looked up): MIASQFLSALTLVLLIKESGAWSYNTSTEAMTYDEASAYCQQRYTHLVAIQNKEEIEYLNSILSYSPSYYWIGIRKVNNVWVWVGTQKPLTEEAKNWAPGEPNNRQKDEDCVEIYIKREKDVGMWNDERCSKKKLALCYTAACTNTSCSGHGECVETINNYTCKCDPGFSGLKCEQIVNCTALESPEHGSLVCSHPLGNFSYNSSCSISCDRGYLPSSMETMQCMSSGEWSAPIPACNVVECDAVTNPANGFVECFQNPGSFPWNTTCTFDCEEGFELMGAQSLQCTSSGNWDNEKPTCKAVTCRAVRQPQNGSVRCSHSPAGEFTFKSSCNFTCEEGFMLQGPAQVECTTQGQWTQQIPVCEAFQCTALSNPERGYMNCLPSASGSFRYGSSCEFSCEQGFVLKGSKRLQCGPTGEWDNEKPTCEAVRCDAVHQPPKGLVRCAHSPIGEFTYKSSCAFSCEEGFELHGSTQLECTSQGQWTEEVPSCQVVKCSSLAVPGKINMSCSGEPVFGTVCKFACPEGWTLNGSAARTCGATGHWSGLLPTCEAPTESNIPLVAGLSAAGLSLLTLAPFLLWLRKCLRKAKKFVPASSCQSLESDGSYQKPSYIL

For the molecule `OC(O)C(F)(F)C(F)(F)F`, the outcome in [1], in [2], in assay [3], in assay [4], in assay [5] and in assay [6] was inactive. For the same molecule, the result in assay [7], in assay [8], in [9], in assay [10] and in assay [11] was inactive.
In the case of `NC(=O)C(F)(F)C(F)(F)C(F)(F)C(F)F`, the outcome in [1], in assay [2], in [3], in assay [4], in [5] and in [6] was inactive. Moreover, the outcome in assay [7], in [8], in [9], in assay [10] and in assay [11] was inactive. Also, the AC50 in assay [12] was 45.2 µM (active).
Turning to `CCCCCCCCCc1ccc(OCCO)cc1`, the concentration at half-maximal activity (AC50) in [13] was 40.3 µM (active); in assay [14], 19.1 µM (active); in assay [15], 88.8 µM (active); in [16], 50 µM (active).
As to `CCCCCCCCCCCCC[N+](C)(C)Cc1ccccc1`, the AC50 was 70.8 µM (active) in assay [17], 18.2 µM (active) in assay [13], 17.2 µM (active) in assay [14] and 68.9 µM (active) in [15].
Turning to `OCC(F)(F)C(F)(F)C(F)(F)C(F)(F)C(F)(F)C(F)(F)CO`, the outcome in assay [1], in [2], in assay [3], in assay [4], in assay [5] and in assay [6] was inactive. The outcome in [8], in [9], in assay [10] and in assay [11] was inactive. Further, the AC50 was 3.34 µM (active) and 5.58 µM (active) in [7]; 11.2 µM (active) in assay [12].
Take `O=S(=O)(O)CCC(F)(F)C(F)(F)C(F)(F)C(F)(F)F`: the outcome in assay [1], in assay [2], in [3], in assay [4], in assay [5] and in [6] was inactive. The result in assay [7], in assay [8], in assay [9], in [10] and in assay [11] was inactive. Besides, in assay [12], the AC50 is 2.1 µM (active).
Consider `CC(C)Nc1ccc(NC(C)C)c2c1C(=O)c1ccccc1C2=O`, for which the call in assay [13] and in assay [14] was inactive. For the same molecule, in [15], the AC50 is 3.06 µM (active).
For `COC(F)(C(F)F)C(F)(F)F` (centres undefined), the result in assay [1], in [2], in [3], in [4], in [5] and in [6] was inactive. Further, the outcome in assay [7], in [8], in assay [9], in assay [10] and in assay [11] was inactive.
